The campaign covered roughly 320,000 compounds. About 740 (0.23%) were called active. Where a call stands in place of a potency, no number is given. Roughly 2% stayed inconclusive and do not appear here. This is one part of a sample in which actives are shown more often than they occur. Calls come from the whole dose curve; as a rule, active = well fitted activation curve with a large enough effect; inconclusive = small, poorly fitted or top-dose-only effect; inactive = no such curve, though single readings can be large or run the other way.
Experiment: qHTS Assay for Small Molecule Inhibitors of Mitochondrial Division or Activators of Mitochondrial Fusion; note: nearly all actives have a fitted effect of over 45% in size
Details: S. cerevisiae fusion-defective mutant growth rescue, CellTiterGlo 48 h; series mostly up to 46.1 µM
Source text: NIH Chemical Genomics Center [NCGC] NIH Molecular Libraries Probe Production centers Network [MLPCN] MLPCN Grant: MH081279-01 Assay Submitter (PI): Jodi M. Nunnari NCGC Assay Overview: The budding yeast S. cerevisiae is a powerful system to study mitochondrial fusion. Unlike other organisms, yeast cells without functional mitochondrial DNA (mtDNA) can be propagated and studied as long as they maintain a mitochondrial compartment and are provided with a fermentable carbon source. When mitochondrial fusion is blocked in yeast, mitochondrial tubules rapidly fragment and division continues unopposed. Under conditions where fusion is compromised in mammalian cells, nearly identical changes in mitochondrial structure have been observed. Thus, these findings indicate that steady state mitochondrial structure in cells is a characteristic and specific indicator of fusion activity. Mounting evidence has pointed to a connection between mitochondrial dynamics and apoptosis in mammalian cells. These studies indicate that in mammalian cells mitochondrial dynamics are more integrated into cellular processes than in yeast cells and have evolved not only to distribute the organelle but also to aid in the regulation of cellular homeostasis. Mitochondrial fusion proteins attenuate apoptosis by inhibiting the release of cytochrome c from mitochondria, in part by controlling cristae structures. Thus, small molecules that inhibit mitochondrial […] may promote apoptosis and potentially act as novel chemotherapeutics and stimulation of apoptosis has become an attractive target of anti-cancer therapies. To identify inhibitors of mitochondrial division, we exploit the growth phenotypes of mitochondrial fusion-defective mutants. The temperature sensitive fusion alleles, such as fzo1-1 and mgm1-5, cause mitochondrial membranes to fragment in cells under non-permissive conditions and cells lose mtDNA, and are unable to grow in the presence of non-fermentable carbon source glycerol. Inhibiting mitochondrial division rescues growth. We have developed and optimized a luminescence cell viability assay in 1536 well format for the identification of inhibitors in the yeast mitochondrial fusion-defective assay.
The yeast glycerol stocks where kindly supplied by the laboratory of Dr. Jodi Nunnari, University of California, Davis. All yeast glycerol stock solutions were stored in single use aliquots at -80C. The CellTiterGlo luminescence reagent, containing luciferase and luciferin, were purchased from Promega, and the reagents were stored according to manufacturer's instructions. The Buffer components for the YPEG yeast growth medium were purchased from Sigma-Aldrich (St. Louis, MO). YPEG growth medium: 1% (w/v) yeast extract, 2% (w/v) Bacto-peptone, 3% Ethanol, 3% glycerol, 0.4mM Tryptophan, 0.36mM Adenine. qHTS Assay Protocol: 1.#Dispense 2.5 ul yeast growth medium per 1536 well plate. 2.#Transfer 23 nl per well of compound to plate. 3.#Dispense 2.5 ul yeast solution at appropriate seeding density per well. 4.#Incubate for 48 hours at 37C. 5.#Dispense 5 ul of CellTiterGlow solution per well. 6.#Incubate at ambient for 10 minutes. 7.#Read using bio-luminescence protocol on Viewlux.
For `O=C(C1CCCN(S(=O)(=O)c2ccccc2)C1)N1CCN(c2ccc(F)cc2)CC1` (stereo not drawn), the Potency was 3.98 µM (active).
With `O=C1CCCC2=C1C(c1cccs1)CC(=O)N2c1ccc(F)cc1` (stereo not drawn) the Potency was “inactive”.
For `COc1cc(NC(=O)CSc2nc3nc(C)c(Cc4ccc(C)cc4)c(C)n3n2)cc(OC)c1OC`, the Potency was “inactive”.
With `NC(=O)C1CCN(Cc2nc3c(Br)cc(Br)cc3c(=O)[nH]2)CC1` the Potency was “inactive”.
With `COc1ccc(S(=O)(=O)N2CCN(CC(=O)N3c4ccccc4CC3C)CC2)cc1OC` (stereo not drawn) the Potency was “inactive”.
With `COC(=O)C(C)N=Cc1ccccc1` (stereo not drawn) the Potency was “inactive”.
For `COC(=O)c1cc(S(=O)(=O)NCC2CCN(Cc3ccc(Cl)cc3)CC2)cn1C`, the Potency was “inactive”.
In the case of `CN(c1ccccn1)c1ncnc2[nH]ncc12`, the Potency is reported as “inactive”.
For `CC(=O)Nc1ccc(C(=O)Nc2cccc(S(=O)(=O)NC3=NCCC3)c2)cc1`, the Potency was “inactive”.
For `Cc1ccc2nnn(Cc3cccc(C(C)(C)C)c3O)c2c1`, the Potency was 12.6 µM (active).
With `O=C(O)C(NS(=O)(=O)c1cccc2nsnc12)c1ccccc1` (stereo not drawn) the Potency was “inactive”.
With `COc1cc(OC)cc(-c2c(-c3ccc(F)cc3)c3cc(-c4ccc5cc[nH]c5c4)ccc3n2C)c1` the Potency was “inactive”.
In the case of `COC(=O)COc1ccc(C2NC(=O)NC(C)=C2C(=O)NCc2ccccc2)cc1OC` (stereo not drawn), the Potency is reported as “inactive”.
In the case of `CSCCC(NS(=O)(=O)c1ccc(C)cc1)C(=O)N1CCCC1` (stereo not drawn), the Potency is reported as 35.5 µM (active).
For `Cc1cc(-c2nnc(CCC(=O)NC(c3ccccc3)c3ccccc3)o2)no1`, the Potency was “inactive”.
For `Cc1csc(=Nc2ccccc2)n1CCO`, the Potency was “inactive”.
With `Cc1ccc(C(CNC(=O)Nc2cccc(C)c2)N2CCN(C)CC2)cc1` (stereo not drawn) the Potency was “inactive”.
With `O=C(NC1CCCC1)C1CC(=O)N(c2ccc(F)cc2)C1` (stereo not drawn) the Potency was “inactive”.
In the case of `CCn1cc(/C=C(\NC(=O)c2ccc(C)cc2)C(=O)NCCN2CCOCC2)c2ccccc21`, the Potency is reported as “inactive”.
With `COc1ccccc1-n1c(-c2ccc(C)cc2)cn2c3c(=O)n(C)c(=O)n(C)c3nc12` the Potency was “inactive”.
With `O=C(N/N=C/c1c(Cl)[nH]c2ccccc12)c1sc2ccccc2c1Cl` the Potency was 15.8 µM (active).
For `Cc1cccc(-c2nc(Nc3ccc(O)cc3)c3ccccc3n2)c1`, the Potency was 35.5 µM (active).
In the case of `COc1ccc(OC)c(S(=O)(=O)n2c([N+](=O)[O-])cnc2C)c1`, the Potency is reported as “inactive”.
With `COc1cccc(C(=O)NCCS(=O)(=O)NCC2CCCO2)c1` (stereo not drawn) the Potency was “inactive”.
In the case of `O=C(COC(=O)c1ccccc1Cl)NC1CCCCCCC1`, the Potency is reported as “inactive”.
For `COc1ccccc1-n1cnc2cc(C(=O)NCC3CCCO3)ccc21` (stereo not drawn), the Potency was “inactive”.
In the case of `O=S(=O)(c1cccc(C(F)(F)F)c1)N1CCN(c2cnccn2)CC1`, the Potency is reported as “inactive”.
With `CC(/C=C/C1(O)C(C)CC(=O)CC1(C)C)OC1OC(CO)C(O)C(O)C1O` (stereo not drawn) the Potency was “inactive”.

Reference: PubChem BioAssay AID485298 (National Center for Advancing Translational Sciences (NCATS), 2010)
Potency is the fitted concentration of half-maximal effect.
